In PubChem BioAssay (EPA / NIEHS):
“And” between values parts separate entries of the source, which are not always exact repeats. Equal entries are not always repeated. Results filed as inconclusive are left out. Where a structure was tested more than once in an assay, its records may differ in their call. The source made the active and inactive calls. The calls were made as follows, unless noted: active = hit-call score of the fitted dose curve at least 0.9, where 1 is the maximum; inconclusive = response in the unintended direction; inactive = score below 0.9.

What was measured:
[1] = biological target: Peroxisome proliferator-activated receptor gamma (Homo sapiens) (UniProt P37231); assay: ATG_hPPARg_XSP2: Attagene TRANS-FACTORIAL Multi-Species (XSP2) HepG2 Assay for human Peroxisome Proliferator-activated Receptor gamma (PPARg) (AID 2283829);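 also: actives raise reporter mRNA above DMSO so AC50 reflects PPARg activation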
Sequence of Peroxisome proliferator-activated receptor gamma (Homo sapiens) (P37231 whole entry, looked up, the tested form may be a part): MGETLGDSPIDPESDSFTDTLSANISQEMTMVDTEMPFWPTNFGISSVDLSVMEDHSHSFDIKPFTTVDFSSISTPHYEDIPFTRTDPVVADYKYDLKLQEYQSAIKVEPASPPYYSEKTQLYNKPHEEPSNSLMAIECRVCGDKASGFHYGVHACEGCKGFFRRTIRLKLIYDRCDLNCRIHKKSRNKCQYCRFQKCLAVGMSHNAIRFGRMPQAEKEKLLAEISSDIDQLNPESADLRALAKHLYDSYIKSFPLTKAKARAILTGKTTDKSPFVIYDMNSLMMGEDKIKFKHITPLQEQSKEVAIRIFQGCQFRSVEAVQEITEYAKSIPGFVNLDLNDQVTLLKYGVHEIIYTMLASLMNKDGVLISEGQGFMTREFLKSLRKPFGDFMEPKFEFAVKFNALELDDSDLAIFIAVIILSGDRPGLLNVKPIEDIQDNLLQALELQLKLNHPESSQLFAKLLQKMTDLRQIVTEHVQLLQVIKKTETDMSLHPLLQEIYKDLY
In short: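 Multiplexed transactivation in transfected HepG2 liver cells. Gal4-chimeric receptor activity reported as induced reporter transcript after 24 h.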

[2] = biological target: mouse Peroxisome Proliferator-activated Receptor gamma (PPARg), Pparg (gene 19016) (UniProt P37238); assay: ATG_mPPARg_XSP2: Attagene TRANS-FACTORIAL Multi-Species (XSP2) HepG2 Assay for mouse Peroxisome Proliferator-activated Receptor gamma (PPARg) (AID 2283830);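 also: hits are gains in reporter mRNA above DMSO so AC50 marks activation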
Sequence of mouse Peroxisome Proliferator-activated Receptor gamma (PPARg), Pparg (gene 19016) (P37238 whole entry, looked up, the tested form may be a part): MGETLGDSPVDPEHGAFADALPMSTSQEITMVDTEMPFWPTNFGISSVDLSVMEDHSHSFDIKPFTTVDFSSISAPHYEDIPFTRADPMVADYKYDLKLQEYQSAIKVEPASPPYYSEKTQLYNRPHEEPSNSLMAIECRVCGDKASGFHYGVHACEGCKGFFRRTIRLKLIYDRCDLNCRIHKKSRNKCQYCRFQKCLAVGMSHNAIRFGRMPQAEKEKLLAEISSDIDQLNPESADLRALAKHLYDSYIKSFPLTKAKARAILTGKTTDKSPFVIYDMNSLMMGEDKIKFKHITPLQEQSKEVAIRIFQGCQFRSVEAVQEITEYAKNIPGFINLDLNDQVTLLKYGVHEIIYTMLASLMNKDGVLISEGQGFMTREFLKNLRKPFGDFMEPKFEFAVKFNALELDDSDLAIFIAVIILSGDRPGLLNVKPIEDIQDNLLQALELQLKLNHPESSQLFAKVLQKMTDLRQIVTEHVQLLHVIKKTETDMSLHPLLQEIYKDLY
In short: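 HepG2 cells transiently transfected with GAL4-UAS reporter units for chimeric NR-Gal4 proteins including mouse PPARg, exposed 24 h; medium contained 3 nM 6-alpha-fluorotestosterone and 1.5 nM norgestrel. Reporter mRNA quantified by RT-PCR, HpaI digestion and capillary electrophoresis, vs DMSO.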

[3] = biological target: Nuclear receptor subfamily 1 group I member 2 (Mus musculus) (UniProt O54915); assay: ATG_mPXR_XSP2: Attagene TRANS-FACTORIAL Multi-Species (XSP1) HepG2 Assay for mouse Pregnane X Receptor (PXR) (AID 2283831)
Sequence of Nuclear receptor subfamily 1 group I member 2 (Mus musculus) (O54915 whole entry, looked up, the tested form may be a part): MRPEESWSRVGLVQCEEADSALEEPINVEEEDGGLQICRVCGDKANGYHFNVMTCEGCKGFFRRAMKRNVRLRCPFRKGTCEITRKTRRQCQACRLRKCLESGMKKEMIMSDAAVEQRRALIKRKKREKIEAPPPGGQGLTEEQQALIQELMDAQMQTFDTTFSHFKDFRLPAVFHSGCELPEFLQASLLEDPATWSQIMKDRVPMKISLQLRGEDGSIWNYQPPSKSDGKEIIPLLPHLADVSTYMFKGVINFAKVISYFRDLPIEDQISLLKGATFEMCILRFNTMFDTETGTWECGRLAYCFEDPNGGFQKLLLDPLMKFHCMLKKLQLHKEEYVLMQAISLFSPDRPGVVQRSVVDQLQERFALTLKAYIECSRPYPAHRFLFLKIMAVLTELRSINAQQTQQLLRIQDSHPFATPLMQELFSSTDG
In short: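 Human liver HepG2 cells expressing exogenous receptor-GAL4 chimeras were exposed to test chemicals for 24 h. Induction of reporter mRNA was scored as gain of fluorescence signal over DMSO controls.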

[4] = biological target: zebrafish Thyroid Hormone Receptor alpha (TRa), thraa (gene 30670) (UniProt Q98867); assay: ATG_zfTRa_XSP2: Attagene TRANS-FACTORIAL Multi-Species (XSP1) HepG2 Assay for zebrafish Thyroid Hormone Receptor alpha (TRa) (AID 2283832);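 also: actives raise zebrafish TRa-Gal4 reporter transcript above DMSO baseline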
Sequence of zebrafish Thyroid Hormone Receptor alpha (TRa), thraa (gene 30670) (Q98867 whole entry, looked up, the tested form may be a part): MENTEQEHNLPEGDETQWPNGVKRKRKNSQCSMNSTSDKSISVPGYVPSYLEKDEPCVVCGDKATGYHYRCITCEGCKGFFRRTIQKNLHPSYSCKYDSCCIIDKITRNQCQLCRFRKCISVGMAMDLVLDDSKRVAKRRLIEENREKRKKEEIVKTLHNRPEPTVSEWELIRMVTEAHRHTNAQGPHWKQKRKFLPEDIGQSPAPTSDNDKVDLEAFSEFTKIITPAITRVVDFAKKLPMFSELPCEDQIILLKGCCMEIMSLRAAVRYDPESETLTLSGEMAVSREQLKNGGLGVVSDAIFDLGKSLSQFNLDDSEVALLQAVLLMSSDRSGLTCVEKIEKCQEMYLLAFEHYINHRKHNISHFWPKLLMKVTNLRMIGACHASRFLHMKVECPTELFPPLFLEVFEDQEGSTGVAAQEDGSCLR
In short: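 Chimeric receptor-Gal4 activity was assessed in transfected human liver HepG2 cells 24 h after dosing, using reporter transcript levels detected by RT-PCR and capillary electrophoresis. DMSO served as baseline.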

[5] = test system: zebrafish Peroxisome Proliferator-activated Receptor gamma (PPARg), gene 557037; assay: ATG_zfPPARg_XSP2: Attagene TRANS-FACTORIAL Multi-Species (XSP2) HepG2 Assay for zebrafish Peroxisome Proliferator-activated Receptor gamma (PPARg) (AID 2283833);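 also: actives increase reporter signal over DMSO so AC50 reflects activation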
Method: ATG_XSP2_multi-species_TRANS is a cell-based, multiplexed assay created by modifying the existing Attagene TRANS-FACTORIAL system to include a panel of nuclear receptors from some or all the following species: human (Homo sapiens), mouse (Mus musculus), frog (Xenopus laevis), zebrafish (Danio rerio), chicken (Gallus gallus), and turtle (Chrysemys picta). The ECOTOX-FACTORIAL format uses HepG2, a human liver cell line, with measurements taken at 24 hours after chemical dosing in a 24-well plate. Xsp2 included 3 nM 6-alpha-fluorotestosterone and 1.5 nM norgestrel to stimulate the androgen receptor.ATG_zfPPARg_XSP2 is one of 29 assay components measured or calculated from the ATG_XSP2_multi-species_TRANS assay. It is designed to make measurements of mRNA induction, a form of inducible reporter, as detected with fluorescence intensity signals by Reverse transcription polymerase chain reaction (RT-PCR) and Capillary electrophoresis technology.The assay endpoint ATG_zfPPARg_XSP2 was analyzed in the positive analysis fitting direction relative to DMSO as the negative control and baseline of activity. […] Furthermore, this assay endpoint can be referred to as a primary readout, because this assay has produced multiple assay endpoints where this one serves a reporter gene function. […]
Human liver HepG2 cells are transiently transfected with multiple reporter transcription units (MRTUs) in 6-well plates using FuGene 6 reagent (Roche; 3 ml FuGene/1 mg DNA). […] A major difference between the CIS and TRANS system is that in CIS activities of endogenous TFs are measured, whereas the TRANS assay evaluates changes in activities of exogenous, chimeric NR-Gal4 proteins. […] The fragments were purified using Qiaquick PCR columns (Qiagen), analyzed on an ABI 3130xL genetic analyzer (Applied Biosystems) with peak positions identified by using a set of X-rhodamine (ROX)-labeled MapMarker1000 molecular weight standards (BioVentures). […]

[6] = test system: turtle Thyroid Hormone Receptor, alpha (TRa), gene 101949057; assay: ATG_trTRa_XSP2: Attagene TRANS-FACTORIAL Multi-Species (XSP1) HepG2 Assay for turtle Thyroid Hormone Receptor, alpha (TRa) (AID 2283834);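 also: hits raise reporter mRNA over the DMSO baseline so AC50 marks activators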
In short: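 Gain-of-signal reporter transcription measured in transiently transfected HepG2 at 24 h post-dose. Fluorescent RT-PCR products were resolved by capillary electrophoresis and compared with DMSO vehicle.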

[7] = ATG_M_61_XSP2: Attagene TRANS-FACTORIAL Multi-Species (XSP2) HepG2 Assay for M61 Transcription Factor (Internal Marker) (AID 2283835; active = hit-call score of the fitted dose curve at least 0.9, where 1 is the maximum; inactive = score below 0.9;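 also: reporter mRNA of an internal background marker read by RT-PCR and capillary electrophoresis; active means a rise in signal above the DMSO baseline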)
In short: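 HepG2 cells transiently transfected with multiple GAL4-UAS reporter units; 3 nM 6-alpha-fluorotestosterone and 1.5 nM norgestrel present to stimulate androgen receptor. After 24 h compound exposure, reporter mRNA measured by RT-PCR and capillary electrophoresis fluorescence, gain-of-signal versus DMSO baseline.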

[8] = biological target: zebrafish Thyroid Hormone Receptor beta (TRb), thrb (gene 30607) (UniProt Q9PVE4); assay: ATG_zfTRb_XSP2: Attagene TRANS-FACTORIAL Multi-Species (XSP1) HepG2 Assay for zebrafish Thyroid Hormone Receptor beta (TRb) (AID 2283836)
Sequence of zebrafish Thyroid Hormone Receptor beta (TRb), thrb (gene 30607) (Q9PVE4 whole entry, looked up): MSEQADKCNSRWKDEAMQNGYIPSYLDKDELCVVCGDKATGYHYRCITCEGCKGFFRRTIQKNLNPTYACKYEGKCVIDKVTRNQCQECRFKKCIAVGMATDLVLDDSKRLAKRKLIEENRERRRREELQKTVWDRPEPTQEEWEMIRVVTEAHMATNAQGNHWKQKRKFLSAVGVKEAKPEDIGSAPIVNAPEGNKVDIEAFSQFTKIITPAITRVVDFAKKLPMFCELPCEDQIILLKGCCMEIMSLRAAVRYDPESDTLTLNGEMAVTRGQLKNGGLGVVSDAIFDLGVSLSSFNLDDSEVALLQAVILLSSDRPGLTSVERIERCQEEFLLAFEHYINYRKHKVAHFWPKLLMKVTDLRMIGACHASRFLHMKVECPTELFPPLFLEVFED
Method: ATG_XSP2_multi-species_TRANS is a cell-based, multiplexed assay created by modifying the existing Attagene TRANS-FACTORIAL system to include a panel of nuclear receptors from some or all the following species: human (Homo sapiens), mouse (Mus musculus), frog (Xenopus laevis), zebrafish (Danio rerio), chicken (Gallus gallus), and turtle (Chrysemys picta). The ECOTOX-FACTORIAL format uses HepG2, a human liver cell line, with measurements taken at 24 hours after chemical dosing in a 24-well plate. Xsp2 included 3 nM 6-alpha-fluorotestosterone and 1.5 nM norgestrel to stimulate the androgen receptor.ATG_zfTRb_XSP2 is one of 29 assay components measured or calculated from the ATG_XSP2_multi-species_TRANS assay. It is designed to make measurements of mRNA induction, a form of inducible reporter, as detected with fluorescence intensity signals by Reverse transcription polymerase chain reaction (RT-PCR) and Capillary electrophoresis technology.The assay endpoint ATG_zfTRb_XSP2 was analyzed in the positive analysis fitting direction relative to DMSO as the negative control and baseline of activity. Using a type of inducible reporter, measures of mRNA for gain-of-signal activity can be used to understand the reporter gene at the transcription factor-level as they relate to the gene TR. Furthermore, this assay endpoint can be referred to as a primary readout, because this assay has produced multiple assay endpoints where this one serves a reporter gene function. To generalize the intended target to other relatable targets, this assay endpoint is annotated to the nuclear receptor intended target family, where the subfamily is non-steroidal.
Human liver HepG2 cells are transiently transfected with multiple reporter transcription units (MRTUs) in 6-well plates using FuGene 6 reagent (Roche; 3 ml FuGene/1 mg DNA). The MRTU constructs are regulated by a cis-regulating element (promoter). […] A major difference between the CIS and TRANS system is that in CIS activities of endogenous TFs are measured, whereas the TRANS assay evaluates changes in activities of exogenous, chimeric NR-Gal4 proteins. […] At the end of 24 hour incubation, total RNA was isolated using TriZol reagent (Invitrogen). The isolated RNA is then reverse-transcribed using oligo(dT) primer and Mo-MLV reverse transcriptase (Invitrogen) with DNAse I (Ambion) treatment for 30 min. […] The fragments were purified using Qiaquick PCR columns (Qiagen), analyzed on an ABI 3130xL genetic analyzer (Applied Biosystems) with peak positions identified by using a set of X-rhodamine (ROX)-labeled MapMarker1000 molecular weight standards (BioVentures). […]

[9] = biological target: human Thyroid hormone Receptor alpha (TRa), THRA (gene 7067) (UniProt P10827); assay: ATG_hTRa_XSP2: Attagene TRANS-FACTORIAL Multi-Species (XSP2) HepG2 Assay for human Thyroid hormone Receptor alpha (TRa) (AID 2283838)
Sequence of human Thyroid hormone Receptor alpha (TRa), THRA (gene 7067) (P10827 whole entry, looked up, the tested form may be a part): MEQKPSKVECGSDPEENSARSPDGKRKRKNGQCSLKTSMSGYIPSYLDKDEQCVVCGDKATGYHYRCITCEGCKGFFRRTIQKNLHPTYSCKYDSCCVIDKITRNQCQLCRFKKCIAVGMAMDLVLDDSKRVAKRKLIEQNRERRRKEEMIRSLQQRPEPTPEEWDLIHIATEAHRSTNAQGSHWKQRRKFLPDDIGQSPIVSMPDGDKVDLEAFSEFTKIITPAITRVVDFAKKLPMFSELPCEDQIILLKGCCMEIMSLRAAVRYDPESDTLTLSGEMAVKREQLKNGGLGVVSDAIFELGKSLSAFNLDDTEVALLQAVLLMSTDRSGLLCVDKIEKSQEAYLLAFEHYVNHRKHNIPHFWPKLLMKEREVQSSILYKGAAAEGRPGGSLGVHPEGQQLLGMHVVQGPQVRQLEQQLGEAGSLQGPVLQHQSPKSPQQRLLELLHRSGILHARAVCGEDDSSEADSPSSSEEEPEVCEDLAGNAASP
In short: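 HepG2 cells transiently transfected with multiplexed GAL4-UAS reporter units and exogenous NR-GAL4 chimeras; 24 h chemical exposure with 3 nM 6-alpha-fluorotestosterone and 1.5 nM norgestrel present. Reporter mRNA measured by RT-PCR, FAM labelling, HpaI digestion, capillary electrophoresis; gain-of-signal versus DMSO.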

[10] = ATG_XTT_Cytotoxicity_XSP2: Cytotoxicity Assessment in the Attagene TRANS-FACTORIAL Multi-Species (XSP2) HepG2 Assay (AID 2283837)
In short: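 HepG2 cells, transiently transfected with multiple reporter constructs, exposed to chemical for 24 h. Cell number assessed with XTT fluorescence read-out; loss of signal fitted relative to DMSO.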

Compound	AC50 [1]	outcome [1]	AC50 [2]	outcome [2]	AC50 [3]	outcome [4]	outcome [5]	outcome [6]	outcome [7]	outcome [8]	outcome [9]	outcome [3]	outcome [10]	AC50 [5]
O=C(OCCOCCOCCOC(=O)c1ccccc1)c1ccccc1	46.3 µM (active)	inactive	58.5 µM (active)	inactive	22.8 µM (active)	inactive	inactive	inactive	inactive	inactive	inactive			
C#C[C@]1(O)CC[C@H]2[C@@H]3CCc4cc(OC)ccc4[C@H]3CC[C@@]21C		inactive				inactive		inactive	inactive	inactive	inactive	inactive	inactive	
C(=C(c1ccccc1)c1ccccc1)c1ccccc1		inactive		inactive			inactive	inactive	inactive	inactive	inactive	inactive		
c1ccc(B(c2ccccc2)c2ccccc2)cc1	60.6 µM (active) and 40.8 µM (active)		65.6 µM (active) and 45.9 µM (active)		1.27 µM (active) and 4.39 µM (active)	inactive		inactive	inactive	inactive	inactive		inactive	100 µM (active)
